Experimental data reported in PubChem BioAssay (NCATS).
Results filed as inconclusive are left out. Entries that show only a call come without a potency. Calls of active or inactive are those of the source. The call rests on the fitted dose curve; in most records, active means well fitted curve in the direction sought with a large enough effect; inconclusive means small, poorly fitted or top-dose-only effect, or another doubt; inactive means no such curve, though single readings can be large; an effect the other way counts as inactive or inconclusive.

Key:
[1] = target: Ubiquitin carboxyl-terminal hydrolase 1 (Homo sapiens) (UniProt O94782); test: Inhibitors of USP1/UAF1: Pilot qHTS (AID 504865); further: nearly all actives have a fitted effect of over 35% in size; further: potency means the concentration at half of the fitted maximal effect
Ubiquitin carboxyl-terminal hydrolase 1 (Homo sapiens), sequence (O94782 whole entry, looked up): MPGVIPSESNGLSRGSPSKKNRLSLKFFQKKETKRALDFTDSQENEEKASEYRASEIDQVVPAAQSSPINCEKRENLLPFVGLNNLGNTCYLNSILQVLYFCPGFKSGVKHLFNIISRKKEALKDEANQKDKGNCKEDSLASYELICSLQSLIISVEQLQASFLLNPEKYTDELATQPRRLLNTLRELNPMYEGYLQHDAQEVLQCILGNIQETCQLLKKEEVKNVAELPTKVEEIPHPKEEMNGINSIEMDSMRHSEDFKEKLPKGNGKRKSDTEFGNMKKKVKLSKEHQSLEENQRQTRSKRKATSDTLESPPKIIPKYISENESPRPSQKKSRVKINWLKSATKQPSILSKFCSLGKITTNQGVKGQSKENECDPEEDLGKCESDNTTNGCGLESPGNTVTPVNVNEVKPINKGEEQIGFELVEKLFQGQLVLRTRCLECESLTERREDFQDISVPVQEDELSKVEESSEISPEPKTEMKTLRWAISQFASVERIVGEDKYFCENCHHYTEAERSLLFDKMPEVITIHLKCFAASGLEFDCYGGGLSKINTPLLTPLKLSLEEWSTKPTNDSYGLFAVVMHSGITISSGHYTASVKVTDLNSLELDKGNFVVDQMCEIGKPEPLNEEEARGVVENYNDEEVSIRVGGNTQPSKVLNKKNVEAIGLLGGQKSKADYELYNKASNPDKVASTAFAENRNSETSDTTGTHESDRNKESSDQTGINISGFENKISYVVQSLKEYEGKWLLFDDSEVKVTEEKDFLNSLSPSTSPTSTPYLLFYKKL
In short: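 USP1/UAF1 complex (1nM) preincubated with compound 15 min at room temperature, then Ub-Rho substrate (150nM final) added. Fluorescence read kinetically at 480/540 nm, 6 reads every 60 seconds. Buffer: 50mM HEPES pH 7.8, 0.5mM EDTA, 0.1 mg/ml BSA, 1mM TCEP, 0.01% Tween-20.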

[2] = target: Luciferin 4-monooxygenase (Photinus pyralis) (UniProt P08659); test: Biochemical firefly luciferase enzyme assay for NPC (AID 624030);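 further: purified P. pyralis luciferase at 10 nM with luciferin and ATP substrate; nearly all actives have a fitted effect of over 70% in size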
Luciferin 4-monooxygenase (Photinus pyralis), sequence (P08659 whole entry, looked up): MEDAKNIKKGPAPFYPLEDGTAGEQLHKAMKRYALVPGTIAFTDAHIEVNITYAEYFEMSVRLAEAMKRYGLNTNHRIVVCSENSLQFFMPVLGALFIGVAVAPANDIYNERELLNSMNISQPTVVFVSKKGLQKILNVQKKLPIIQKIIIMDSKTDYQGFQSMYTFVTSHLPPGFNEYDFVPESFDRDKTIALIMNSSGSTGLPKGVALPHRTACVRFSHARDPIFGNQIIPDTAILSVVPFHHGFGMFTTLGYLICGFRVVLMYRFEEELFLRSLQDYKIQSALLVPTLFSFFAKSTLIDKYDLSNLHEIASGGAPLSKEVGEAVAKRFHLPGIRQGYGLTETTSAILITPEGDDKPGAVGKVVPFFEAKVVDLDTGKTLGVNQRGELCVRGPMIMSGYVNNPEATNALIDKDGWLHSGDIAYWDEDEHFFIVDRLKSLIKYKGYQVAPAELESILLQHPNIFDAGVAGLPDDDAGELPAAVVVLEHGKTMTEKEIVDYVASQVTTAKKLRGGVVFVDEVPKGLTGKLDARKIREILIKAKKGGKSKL
In short: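 Direct inhibition of firefly luciferase enzyme (10 nM final, 50 mM Tris Acetate) assessed by luminescence within 5 minutes. Percent activity scaled between DMSO and PTC124 positive control, with concentration-effect curves classified by fit quality and response.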

[3] = test system: DFO2036; test: qHTS profiling for inhibitors of Plasmodium falciparum proliferation (AID 504749); further: nearly all actives have a fitted effect of over 60% in size; further: potency means the concentration at half of the fitted maximal effect; settings: P. falciparum in erythrocytes, SYBR Green DNA, 72 h; series mostly up to 28.7 µM
In short: (§1)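 Three-day growth assay of blood-stage parasites in erythrocytes (0.3% parasitemia, 2.5% hematocrit) at 37 C, 5% CO2, quantified by SYBR Green DNA staining after overnight detergent lysis.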

[4] = S16 Schwann cell PMP22 intronic element firefly luciferase assay (AID 624032); further: nearly all actives have a fitted effect of over 30% in size; further: potency means the concentration at half of the fitted maximal effect
In short: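 Luciferase reporter of PMP22 intronic-element expression in stably transfected S16 rat Schwann cells, read by ONE-Glo luminescence after 24 h compound exposure at 37 C. Activity scaled between DMSO (0%) and positive-control PTC124; concentration-effect curves quality-classified.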

[5] = test system: DIV14; test: qHTS profiling for inhibitors of Plasmodium falciparum proliferation (AID 504749); further: nearly all actives have a fitted effect of over 60% in size; further: potency means the concentration at half of the fitted maximal effect; settings: P. falciparum in erythrocytes, SYBR Green DNA, 72 h; series mostly up to 28.7 µM
In short: as §1

[6] = test system: W2; test: as above; settings: P. falciparum in erythrocytes, SYBR Green DNA, 72 h; series mostly up to 28.7 µM
In short: as §1

[7] = target: Cytochrome P450 3A4 (Homo sapiens) (UniProt P08684); test: qHTS Assay for Inhibitors and Substrates of Cytochrome P450 3A4 (AID 884); further: nearly all actives have a fitted effect of over 50% in size
Cytochrome P450 3A4 (Homo sapiens), sequence (P08684 whole entry, looked up): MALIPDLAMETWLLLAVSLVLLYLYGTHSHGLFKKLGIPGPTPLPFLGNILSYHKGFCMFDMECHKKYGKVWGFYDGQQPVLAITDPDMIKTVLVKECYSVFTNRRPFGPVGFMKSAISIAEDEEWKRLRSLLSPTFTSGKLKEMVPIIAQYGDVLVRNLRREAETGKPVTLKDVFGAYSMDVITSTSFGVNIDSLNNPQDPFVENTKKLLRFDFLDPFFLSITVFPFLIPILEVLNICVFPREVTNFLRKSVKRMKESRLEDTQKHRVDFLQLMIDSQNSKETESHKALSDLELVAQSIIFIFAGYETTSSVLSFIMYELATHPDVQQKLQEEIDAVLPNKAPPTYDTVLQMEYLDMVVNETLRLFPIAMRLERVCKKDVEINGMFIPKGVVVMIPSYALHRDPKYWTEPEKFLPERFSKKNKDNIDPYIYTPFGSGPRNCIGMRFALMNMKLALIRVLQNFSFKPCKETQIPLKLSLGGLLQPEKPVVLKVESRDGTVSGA
In short: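 20 nM human CYP3A4 with 25 uM Luciferin-PPXE (at KM) in 200 mM KPO4, preincubated 10 min with compound; NADPH regeneration started a 60 min RT reaction. Luciferin detected by luminescence, normalized to 57 uM ketoconazole as full inhibition.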

[8] = Confirmation and Secondary Assay for Modulators of Hemoglobin Beta Chain Splicing at IVS2 654 locus (AID 910);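 further: HeLa cells stably carrying EGFP split by mutant beta-globin IVS2-654 intron; per-well total GFP intensity by laser scanning cytometry after 2-day treatment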
In short: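 Readout: per-well total peak green fluorescence (488 nm ex, 500–520 nm em) from objects 5–250 µm, reflecting correct splicing of an EGFP-654 reporter. Compounds were applied for 2 days at 37 °C to overnight-plated HeLa EGFP-654 cells; controls were DMSO and 500 nM IVS2-654 PNA.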

Structure (SMILES)	Potency [1]	Potency [2]	Potency [3]	Potency [4]	Potency [5]	Potency [6]	Potency [7]	Potency [8]
CNC1CCc2cc(OC)c(OC)c(OC)c2-c2ccc(OC)c(=O)cc21 (stereo not drawn)	inactive	inactive	inactive					
COc1ccc(C(=O)/C(Br)=C/C(=O)O)cc1	inactive	inactive	inactive	14.4 µM (active)	inactive			
CC1(C)SC2[C@@H](N=CN3CCCCCC3)C(=O)N2[C@H]1C(=O)O (stereo partly drawn)	inactive	inactive	inactive	inactive				
Nc1nc(Cl)nc2c1ncn2[C@@H]1O[C@H](CO)[C@H](O)C1F (stereo partly drawn)	inactive	inactive	inactive	0.907 µM (active)	inactive	inactive		
CCN(CC)C(=O)[C@@]1(c2ccccc2)C[C@@H]1CN	inactive	inactive	inactive	inactive				
CCC1OC(=O)C[C@H](O)C(C)[C@@H](O[C@@H]2OC(C)C(O)C(N(C)C)C2O)C(CCN2CC(C)CC(C)C2)CC(C)C(=O)/C=C/C(C)=C\[C@@H]1COC1OC(C)C(O)C(OC)C1OC (stereo partly drawn)	inactive			inactive		1.07 µM (active)	inactive	inactive
CC1(C)O[C@@H]2C[C@H]3[C@@H]4CCC5=CC(=O)C=C[C@]5(C)[C@H]4C(O)C[C@]3(C)[C@]2(C(=O)CO)O1 (stereo partly drawn)	inactive	inactive		inactive	inactive			
CN(C)CC[C@@](O)(c1ccccc1)c1ccccc1Cl	inactive			inactive	6.75 µM (active)	1.2 µM (active)		
C=C1C(n2cnc3c(=O)[nH]c(N)nc32)C[C@H](O)[C@H]1CO (stereo partly drawn)	inactive		inactive	inactive				
NC(C(=O)O)C(O)c1ccc(O)c(O)c1 (stereo not drawn)	22.4 µM (active)			inactive				
CC1CCC(O)C/C1=C\C=C1/CCCC2(C)C1CCC2C(C)/C=C/C(C)C(C)C (stereo not drawn)		inactive	inactive	inactive				
Cc1c(C)c2c(c(C)c1O)CCC(C)(CCCC(C)CCCC(C)CCCC(C)C)O2 (stereo not drawn)		inactive	inactive	inactive	inactive	inactive	inactive	inactive
CC(=O)O[C@]1(C(C)=O)CCC2C3CCC4=CC(=O)CCC4(C)C3(F)C(O)CC21C (stereo partly drawn)	inactive	inactive	inactive	inactive	inactive			
C[C@]12CC[C@@H]3c4ccc(O)cc4CC[C@H]3[C@@H]1CCC2OC(=O)CCC1CCCC1 (stereo partly drawn)		inactive	inactive		inactive			
COC(=O)C1C2CC3c4[nH]c5cc(OC)ccc5c4CCN3CC2CC(OC)C1OC (stereo not drawn)	inactive	inactive	inactive	inactive				
C=C(CC[C@@H](C)[C@H]1CCC2[C@]1(C)CC[C@]13C[C@@]14CCC(OC(=O)/C=C/c1ccc(O)c(OC)c1)C(C)(C)[C@@H]4CC[C@@]23C)C(C)C (stereo partly drawn)	inactive		inactive	inactive	inactive	inactive		
O=C(O)C[CH2][Ge](=[O])[O][Ge](=[O])[CH2]CC(=O)O	inactive	inactive	inactive	inactive	inactive	inactive		
